Screening results (PubChem BioAssay)
Only a selection was taken, and hits are over-represented in it overall.
Dicer processing = inhibitors of human Dicer processing of pre-microRNA; cat-ELCCA pre-miR-21 Dicer processing, chemiluminescence; hits give high values; z-score at 25 µM; 47,000 tested, 6% active; in the data active = z-score above about 3, passing the limit was not always enough;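 also: plate controls were vehicle for no effect and no enzyme for full effect; higher signal means more uncleaved substrate so more Dicer inhibition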
* = called active by the depositor.

SMILES	Dicer processing
O=C(CC(=O)c1ccccc1O)c1ccc(Cl)cc1	-1
Cc1cc(NC(=S)NC(C)(C)C)ccc1Br	-0.67
Cc1cc(C)cc(CC2CC(=O)N(c3ccccc3)C2=O)c1 (stereo unspecified)	-4.4
CC(C)NC(=O)OCc1noc(-c2ccc(Cl)cc2)n1	0.2
CCc1ccc(C(=O)CC2(O)C(=O)Nc3ccccc32)cc1 (stereo unspecified)	-0.1
O=C(Cn1nnc(-c2ccccc2C(F)(F)F)n1)NNS(=O)(=O)c1cccc(Cl)c1	0.86
CCOCCOC(=O)C(C)Oc1ccc2c(=O)c(-c3ccc(Cl)cc3)coc2c1 (stereo unspecified)	1.1
O=c1ccc2c(-c3ccccc3)c3ccc(O)cc3oc-2c1	3.1*
O=C(O)CSc1nnc2n(Cc3ccccc3)c3ccccc3n12	-0.18
O=C(NCCN1CCOCC1)c1cc2nc(-c3ccc(Br)cc3)cc(C(F)(F)F)n2n1	1.3
CCSCCOC(=O)C1=C(C)NC2=C(C(=O)CC(c3ccc(OC)cc3)C2)C1c1cccc(O)c1 (stereo unspecified)	1.1
Cc1ccc(C2CC(=O)C3=C(C2)Nc2ccccc2NC3c2ccncc2)cc1 (stereo unspecified)	0.12
CCCCn1c2ccccc2n2c(C(=O)OC)c(C)nc12	-0.31
Cc1[nH]c2ccccc2c1SCc1nnc(SCC(=O)Nc2ccc(Cl)cc2)n1C	-1.7
O=c1oc(-c2cccs2)nc2ccccc12	-0.19
OC(c1ccc(C(F)(F)F)cc1)c1cccc(C(F)(F)F)c1 (stereo unspecified)	-1.1
CCOc1ccc(C)cc1S(=O)(=O)Nc1ccc(Cl)cn1	4.6*
CSc1nc(N)nc(-c2cc(Cl)cc(Cl)c2)n1	-1.4
COc1ccc(Sc2ccc(C)cc2)c([N+](=O)[O-])c1	0.77
Cc1onc(-c2c(Cl)cccc2Cl)c1C(=O)ONC(=O)C(C)(C)C	0.7
O=c1[nH]ccc2c1c(=O)[nH]c1ccccc12	-1.3
O=C(O)CCC(=O)Nc1cc2c(cc1Br)OCCO2	0.22
COCCOC(=O)C1=C(C)NC2=C(C(=O)CCC2)C1c1ccc(C)cc1 (stereo unspecified)	-0.58
Cc1cc(N2C(=O)CSC2c2cccnc2)no1 (stereo unspecified)	1
O=C(Nc1nc2ccccc2n1CCN1CCOCC1)c1cccc([N+](=O)[O-])c1	0.22
SMILES	Dicer processing
CC(C)(C)c1ccc(C(=O)CC2(O)C(=O)Nc3ccc(Cl)cc32)cc1 (stereo unspecified)	1.3
Clc1ccc(Nc2cc(-c3ccccc3)nc3ncnn23)cc1	-0.01
CCOC(=O)CCc1nc2ccccc2[nH]1	0.58
O=C(NCc1ccccc1)Nc1cc(=O)c2ccccc2o1	0.51
O=C1CSCC(=O)N1c1ccccn1	7.8*
COc1ccccc1C1CCN(C(=O)CSc2nnc(NC(=O)c3cccnc3Oc3ccccc3)s2)CC1	1.6
COC(=O)Cc1nc(-c2ccc(Cl)cc2)sc1C	-1
O=C1C=CC2(C=C1)CC1(CCCCC1)N=C2SCc1ccccc1	2.9
O=C(Nc1nccs1)c1cc2ccccc2o1	-3.5
Cc1ccc(S(=O)(=O)N(C)C)cc1NC(=O)c1ccccc1	-1.2
COc1cccc2c1OC(CC(C)C)N1N=C(c3ccccc3O)CC21 (stereo unspecified)	8.3*
O=C(Cn1nnc(-c2ccccc2Oc2ccc(Cl)cc2Cl)n1)NNC(=S)Nc1cc(Cl)cc(Cl)c1	6.3*
CCOC(=O)C1=NN(c2ccccc2)C(=C2C(=O)c3ccccc3C2=O)S1	0.46
O=c1oc2ccccc2nc1/C=C(\O)c1ccc([N+](=O)[O-])cc1	-0.39
Cc1nc(-c2ccccc2)c2c(=O)cc(-c3ccccc3)[nH]c2n1	1.8
CN(C)c1ccc(/C=N/NS(=O)(=O)c2cc(Cl)c(Cl)cc2Cl)cc1	2.3
O=C(NC(=O)c1ccccc1Cl)Nc1ccc(S(=O)(=O)Cc2ccc(Cl)cc2)c(C(F)(F)F)c1	0.84
CCc1cc2c(=O)c(-c3nc4ccccc4n3C)coc2c(CN(CC)CC)c1O	0.32
CCOC(=O)C(C)c1nc2ccccc2[nH]c1=O (stereo unspecified)	3
Nc1ccc(Oc2ccc3nc(-c4ccc(N)cc4)[nH]c3c2)cc1	0.25
O=C(O)CSCC(=O)Nc1ccc(C(F)(F)F)cn1	-1.2
O=C(CC1(O)C(=O)N(Cc2ccccc2)c2ccccc21)c1ccc(Cl)cc1 (stereo unspecified)	3*
C(=C\N1CCCCC1)/c1nnnn1-c1ccc(-c2ccccc2)cc1	0.97
c1ccc2oc(CCCc3nc4ccccc4o3)nc2c1	5.5*
O=c1[nH]c(=O)n(-c2ccc(F)cc2)c2c1CN(CCCc1ccccc1)CN2	-1.4
SMILES	Dicer processing
COC(=O)c1scc2c(Sc3nccn3C)cc(C(F)(F)F)nc12	0.21
O=[N+]([O-])c1c(Sc2ccc(Cl)cc2)sc(Sc2ccc(Cl)cc2)c1[N+](=O)[O-]	-1.6
Cc1cccc(C(c2c[nH]c3ccccc23)c2c[nH]c3ccccc23)c1O	1.2
S=C(NCC1CC1)Nc1ccc2[nH]ccc2c1	4.8*
Cc1ccc2ccc(C(Nc3ccccn3)c3ccccc3)c(O)c2n1 (stereo unspecified)	5.9*
CC1(C)CC(=O)C2=C(C1)OC1=C(C(=O)CC(C)(C)C1)C2c1ccc(Br)cc1	0.76
O=C(/C(=C/c1ccccc1)[N+](=O)[O-])c1ccccc1OCc1ccccc1	0.58
N#Cc1c(NC(=O)COc2ccc(Cl)cc2)sc2c1CCCC2	-0.23
COC(=O)c1cnc(N/N=C\c2ccc(C(F)(F)F)cc2)nc1C(F)(F)F	-1.4
COc1ccc(-c2nc3n(n2)C(=O)CC(c2ccc(Cl)cc2)S3)cc1 (stereo unspecified)	4.5*
CCOC(=O)c1cc(CC)sc1NC(=S)Nc1ccccc1C(F)(F)F	-0.97
CCc1ccc(C2C(C(=O)OCCOC)=C(C)NC3=C2C(=O)CC(c2ccccc2)C3)cc1 (stereo unspecified)	1.4
O=C(O)CCCC(=O)N1CCc2c([nH]c3ccccc23)C1C(F)(F)F (stereo unspecified)	-0.64
COc1ccc(-c2nc(SCc3ccccc3)n[nH]2)cc1	-2.3
NC(=O)Cc1ccccc1Br	0.86
CC1=C(C(=O)OCC2CCCO2)C(c2cccc(Cl)c2)C2=C(CC(C)(C)CC2=O)N1 (stereo unspecified)	0.84
COc1ccc(OC)c(Sc2ccc(C(F)(F)F)cc2[N+](=O)[O-])c1	7.8*
Cc1nc(C)c(S(=O)(=O)NCc2nn(-c3ccccc3)nc2C)s1	-2
CCOC(=O)c1c(C)oc2c(Br)cc(NS(=O)(=O)c3ccc(Cl)c(C)c3)cc12	0.56
Cc1cc(N2CCCCC2)n2c(nc3ccccc32)c1C#N	-0.79
CCOC(=O)c1c(CS(=O)(=O)c2ccccc2)n(C)c2cc(Br)c(O)cc12	1.4
CCOc1cccc(C(c2c[nH]c3ccccc23)c2c[nH]c3ccccc23)c1O	6.4*
Cn1ccnc1SCC(=O)Nc1ccccc1	0.15
OCCn1c(-c2ccc(Br)cc2)cn2c3ccccc3nc12	-0.4
O=C(Nc1ccccc1Oc1ccc(Cl)cc1Cl)c1cc(Cl)sc1Cl	-0.24
SMILES	Dicer processing
COc1ccc(C(O)c2nccn2C)cc1OC (stereo unspecified)	3.5*
CC1(C)C=Cc2cc(/C(N)=N/O)ccc2O1	0.53
Fc1ccccc1-c1ncc(-c2ccc(Br)cc2)o1	-0.93
CC(=O)Nc1sc2c(c1C(=O)O)CC(C)(C)OC2	-1.3
Cc1ccc(S(=O)(=O)NC(=O)NNC(=O)c2cc(C(C)(C)C)nn2Cc2ccc(F)cc2)cc1	1.4
O=C(NCc1ccco1)c1cc2n(n1)C(C(F)(F)F)CC(c1ccc(Br)cc1)N2 (stereo unspecified)	3.5*
O=S(=O)(Cc1nc(CSc2nnc(SCC3CC3)s2)cs1)c1ccc(Cl)cc1	1.3
C=C(C)CC(Nc1ccccc1F)c1ccco1 (stereo unspecified)	-0.12
CCCc1cc(=O)[nH]c(SCc2ccc(Cl)cc2)n1	-3.5
O=C(Nc1ccc2c(c1)OCO2)c1cnn2c1NC(c1ccco1)CC2C(F)(F)F (stereo unspecified)	5*
